Here are results for 5 compounds from PubChem BioAssay (NCATS).

Assay [1] concerns the target Calcium and integrin-binding protein 1 (Homo sapiens) (UniProt Q99828). As to the kind of experiment: Primary qHTS for Identification of Calcium Integrin Binding Protein 1 (CIB1) Competitor (AID 1508620). Note: top concentration of the series differs between compounds. In a few lines: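 Fluorescence polarization competition: GST-tagged CIB1 (1 uM final) preincubated with compound 15 min at room temperature, then FITC-labelled alphaIIb peptide (100 nM final) added. After 15 min at room temperature, polarization read at Ex 480/Em 540.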

Assay [2] can be described thus: Primary qHTS for small molecule stabilizers of the endoplasmic reticulum resident proteome: Secreted ER Calcium Modulated Protein (SERCaMP) assay (AID 1508630). In short, it runs like this: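 The SH-SY5Y reporter protocol was run at 3 concentrations up to 38.3 uM (primary) or 11 concentrations (follow-up): 16 h compound, 100 nM thapsigargin for 4 h, then extracellular luciferase luminescence.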

Results filed as inconclusive are left out. A call without a number means that no potency is given here. Calls of active or inactive are those of the source. Calls come from the whole dose curve; as a rule, active = well fitted curve in the direction sought with a large enough effect; inconclusive = small, poorly fitted or top-dose-only effect, or another doubt; inactive = no such curve, though single readings can be large; an effect the other way counts as inactive or inconclusive.

Calcium and integrin-binding protein 1 (Homo sapiens), sequence (Q99828 whole entry, looked up): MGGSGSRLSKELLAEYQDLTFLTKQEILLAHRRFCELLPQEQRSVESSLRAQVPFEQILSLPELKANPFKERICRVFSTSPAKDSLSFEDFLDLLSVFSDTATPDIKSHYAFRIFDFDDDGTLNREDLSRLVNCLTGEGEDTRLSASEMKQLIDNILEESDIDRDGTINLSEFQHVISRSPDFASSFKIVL

With `COC(=O)N1CCN(Cc2cccc(NC(=O)Nc3ccc(C)nc3)c2F)CC1`, the Potency entry in assay [1] and in assay [2] was “inactive” throughout. `COc1cc2nccc(Oc3ccc(NC(=O)Nc4cc(C)on4)c(Cl)c3)c2cc1OC`: the Potency entry in assay [1] and in assay [2] was “inactive” in each case. Turning to `c1ccc(-c2oc3ncnc(NC[C@@H]4CCCO4)c3c2-c2ccccc2)cc1`, the Potency result in assay [1] and in assay [2] was “inactive” in each case.

In the case of `COc1c(C)c2c(c(O)c1CC=C(C)CCC(=O)OCCN1CCOCC1)C(=O)OC2`, in assay [2], the Potency result was “inactive”. For the compound `OC1CCC(Nc2ncc3nc(Nc4c(F)cc(F)cc4F)n([C@@H]4CCOC4)c3n2)CC1` (stereo partly drawn), the Potency result in assay [2] is “inactive”.
